Test results reported in PubChem BioAssay (NCATS).
Records with an inconclusive call do not appear. The source made the active and inactive calls. The call rests on the fitted dose curve; in most records, active means well fitted curve in the direction sought with a large enough effect; inconclusive means small, poorly fitted or top-dose-only effect, or another doubt; inactive means no such curve, though single readings can be large; an effect the other way counts as inactive or inconclusive.

Legend:
[1] = target: Phospholipid hydroperoxide glutathione peroxidase GPX4 (Homo sapiens) (UniProt P36969); assay: Primary qHTS Assay for Inhibitors of Recombinant Selenoprotein Glutathione Peroxidase 4 (GPX4) (AID 1845192); further: nearly all actives have a fitted effect of over 65% in size; further: potency means the concentration at half of the fitted maximal effect; on activity change, negative = inhibition: series mostly up to about 50 µM; on the % scale 0 is the no-effect control and ±100 the full control effect
Outline: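 qHTS, GR-coupled: GPX4 200 nM + cpd 30 min RT → GSH 1 mM, NADPH 0.5 mM, GR 100 nM → CHP 0.5 mM start; fluor 340/450 at t0 and t15 min; no-enzyme wells as control.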

[2] = target: Luciferin 4-monooxygenase (Photinus pyralis) (UniProt P08659); assay: Primary firefly luciferase (FLuc) qHTS assay for identification of artifact compounds. (AID 1845220); further: nearly all actives have a fitted effect of over 60% in size;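 on activity change, negative = inhibition: series mostly up to about 54 µM; plate controls were DMSO vehicle for no effect and no enzyme for full effect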
Outline: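 In this counter-screen for luciferase artifacts, test compounds met substrate (10 uM each luciferin and ATP) before 10 nM enzyme started the reaction. Light output was measured 5 min later.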

[3] = Primary fluorescence-based thiol-reactive (MSTI) qHTS assay for identification of artifact compounds. (AID 1845221); further: nearly all actives have a fitted effect of over 65% in size; further: potency means the concentration at half of the fitted maximal effect;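 on activity change, negative = thiol reactive: series mostly up to about 54 µM; thiol-reactive compounds lower the probe fluorescence signal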
Outline: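 In PBS pH 7.4 with 2% DMSO, each compound met 4 uM MSTI for one hour at ambient temperature, shielded from light, before fluorescence detection.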

[4] = test system: Nanoluciferase (engineered Oplophorus gracilirostris luciferase); assay: Primary Nanoluciferase (NLuc) qHTS assay for identification of artifact compounds. (AID 1845222);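 further: NLuc secreted into diluted conditioned medium of S16 cells; series mostly up to about 54 µM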
Outline: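 Using secreted nanoluciferase in S16 culture medium (0.22 um filtered, 1:55 dilution), compounds were preincubated 15 min at RT. Signal was generated with Nano-Glo reagent (1:100) over 5 min.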

[5] = Primary redox qHTS assay for identification of artifact compounds. (AID 1845223);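 further: 0% = DMSO and 100% = reference compound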
Outline: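 Redox-cycling detection via DTT (250 uM final) oxidation coupled to Amplex Red (25 uM)/HRP (250 mU/mL) in HBSS. 15 min preincubation plus 30 min after DTT, room temperature. Ex/Em 525/598 nm; 4-parameter Hill fit against DMSO and 10 uM DA3003.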

[6] = target: Cytochrome P450 3A4 (Homo sapiens) (UniProt P08684); assay: qHTS for inhibitors of CYP3A4 against the NCATS DSHEA and TCM libraries (AID 1919971);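 further: on the % scale 0 is the no-effect control and ±100 the full control effect; inhibition lowers luminescence from luciferin made by CYP3A4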
Outline: (§1)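 Each CYP isoform and its pro-luciferin substrate, at isoform-specific final concentrations, were preincubated 15 min at RT with substances. NADPH regeneration solution (1x) started a 30-45 min reaction, and P450-Glo luminescence was read.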

[7] = target: Cytochrome P450 2D6 (Homo sapiens) (UniProt P10635); assay: qHTS for inhibitors of CYP2D6 against the NCATS DSHEA and TCM libraries (AID 1919972); further: on the % scale 0 is the no-effect control and ±100 the full control effect
Outline: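 CYP2D6 enzyme with pro-luciferin substrate in manufacturer buffer (typically 100 mM KPO4), preincubated 15 min RT with substances (most at 19.5 nM upward); NADPH regeneration system (1x) started 30–45 min RT reaction; P450-Glo luminescence read after 30 min; quinidine as intraplate control.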

[8] = target: Cytochrome P450 2C9 (Homo sapiens) (UniProt P11712); assay: qHTS for inhibitors of CYP2C9 against the NCATS DSHEA and TCM libraries (AID 1919973);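 further: luminogenic pro-luciferin CYP2C9 substrate turned into luciferin with NADPH regeneration; series mostly up to about 34 µM; on the % scale 0 is the no-effect control and ±100 the full control effect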
Outline: as §1

Chain of Phospholipid hydroperoxide glutathione peroxidase GPX4 (Homo sapiens) (P36969 whole entry, looked up): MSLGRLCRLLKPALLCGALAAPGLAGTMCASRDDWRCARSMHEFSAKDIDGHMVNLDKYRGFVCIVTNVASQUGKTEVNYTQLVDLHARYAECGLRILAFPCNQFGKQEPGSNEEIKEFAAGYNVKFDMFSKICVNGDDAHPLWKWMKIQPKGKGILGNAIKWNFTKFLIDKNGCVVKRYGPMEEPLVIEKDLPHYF
Chain of Cytochrome P450 3A4 (Homo sapiens) (P08684 whole entry, looked up, canonical isoform): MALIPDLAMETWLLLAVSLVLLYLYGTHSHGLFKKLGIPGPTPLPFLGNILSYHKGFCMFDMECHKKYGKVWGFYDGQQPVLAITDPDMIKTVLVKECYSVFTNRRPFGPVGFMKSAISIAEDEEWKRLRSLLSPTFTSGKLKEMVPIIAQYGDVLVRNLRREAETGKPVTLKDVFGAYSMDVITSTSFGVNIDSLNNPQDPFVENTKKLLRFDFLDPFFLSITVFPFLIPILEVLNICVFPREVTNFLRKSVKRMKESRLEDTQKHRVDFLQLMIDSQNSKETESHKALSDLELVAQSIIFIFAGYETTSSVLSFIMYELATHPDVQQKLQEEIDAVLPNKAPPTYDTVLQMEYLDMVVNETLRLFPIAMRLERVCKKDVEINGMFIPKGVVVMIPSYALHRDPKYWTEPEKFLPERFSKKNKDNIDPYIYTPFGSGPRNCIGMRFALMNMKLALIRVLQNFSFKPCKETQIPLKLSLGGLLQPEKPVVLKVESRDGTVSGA
Chain of Cytochrome P450 2D6 (Homo sapiens) (P10635 whole entry, looked up): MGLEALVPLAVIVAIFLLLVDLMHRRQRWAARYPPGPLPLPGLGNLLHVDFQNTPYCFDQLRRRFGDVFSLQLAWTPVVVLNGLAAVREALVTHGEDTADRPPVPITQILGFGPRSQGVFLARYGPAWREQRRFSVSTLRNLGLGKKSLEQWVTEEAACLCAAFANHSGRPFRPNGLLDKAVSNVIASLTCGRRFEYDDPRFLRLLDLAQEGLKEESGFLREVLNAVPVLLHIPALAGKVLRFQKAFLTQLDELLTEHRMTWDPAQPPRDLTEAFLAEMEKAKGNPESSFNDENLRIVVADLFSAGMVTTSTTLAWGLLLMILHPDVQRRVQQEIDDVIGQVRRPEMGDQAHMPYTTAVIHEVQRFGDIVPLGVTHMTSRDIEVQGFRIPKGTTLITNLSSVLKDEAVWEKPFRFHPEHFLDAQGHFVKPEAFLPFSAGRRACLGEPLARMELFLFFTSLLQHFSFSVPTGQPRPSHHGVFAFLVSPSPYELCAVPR
Chain of Cytochrome P450 2C9 (Homo sapiens) (P11712 whole entry, looked up): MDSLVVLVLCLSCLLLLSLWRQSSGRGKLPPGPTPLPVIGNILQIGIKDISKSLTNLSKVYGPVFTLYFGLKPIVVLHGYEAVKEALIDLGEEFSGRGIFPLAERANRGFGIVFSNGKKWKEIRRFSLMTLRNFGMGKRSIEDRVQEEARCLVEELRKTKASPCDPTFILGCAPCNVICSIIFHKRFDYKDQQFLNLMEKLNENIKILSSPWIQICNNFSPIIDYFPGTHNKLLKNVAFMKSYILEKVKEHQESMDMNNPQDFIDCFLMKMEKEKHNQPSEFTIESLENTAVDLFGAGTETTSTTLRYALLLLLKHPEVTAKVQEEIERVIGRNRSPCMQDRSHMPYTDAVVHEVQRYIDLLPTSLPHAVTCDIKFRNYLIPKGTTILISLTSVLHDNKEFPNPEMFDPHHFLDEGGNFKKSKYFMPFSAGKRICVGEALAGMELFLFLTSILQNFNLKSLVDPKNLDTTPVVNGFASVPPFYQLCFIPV

CC(C)CN(C[C@@H](O)[C@H](Cc1ccccc1)NC(=O)O[C@@H]1CO[C@H]2OCC[C@H]21)S(=O)(=O)c1ccc(N)cc1
inactive: Potency [1] | Potency [2] | Potency [3] | Potency [4] | Potency [5]

O=C(O)c1cn(C2CC2)c2cc(N3C[C@@H]4C[C@H]3CN4)c(F)cc2c1=O
inactive: Potency [2] | Potency [3] | Potency [4] | Potency [5]
active: Potency [1] 10.1 µM

CC1(CCOC2OC(CO)C(O)C(O)C2O)CCC23OC2(C1)C(O)CC1C(C)(C(=O)O)CCCC13C (centres undefined)
inactive: Potency [1] | Potency [2] | Potency [3] | Potency [4] | Potency [5]

COc1ccc(C[C@H](N)C(=O)N[C@@H]2[C@H](O)[C@H](n3cnc4c(N(C)C)ncnc43)O[C@@H]2CO)cc1
inactive: Potency [1] | Potency [2] | Potency [3] | Potency [5]

CN(c1ccccc1CNc1nc(Nc2ccc3c(c2)CC(=O)N3)ncc1C(F)(F)F)S(C)(=O)=O
active: Potency [3] 10.6 µM
inactive: Potency [1] | Potency [2] | Potency [4] | Potency [5]

CC(C)=CCC[C@](C)(O[C@@H]1O[C@H](CO[C@@H]2O[C@H](CO)[C@@H](O)[C@H](O)[C@H]2O)[C@@H](O)[C@H](O)[C@H]1O)C1CC[C@]2(C)[C@@H]1[C@H](O)CC1[C@@]3(C)CC[C@H](O[C@@H]4O[C@H](CO)[C@@H](O)[C@H](O)[C@H]4O[C@@H]4O[C@H](CO)[C@@H](O)[C@H](O)[C@H]4O)C(C)(C)[C@@H]3CC[C@]12C (some centres undefined)
inactive: Potency [1] | activity change, negative = inhibition [2] -9.29% [at 11.6 µM] | activity change, negative = thiol reactive [3] 44.5% [at 11.5 µM] | activity, negative = inhibition [4] 0.108% [at 11.6 µM] | redox activity (% of DA3003) [5] 5.05% [at 11.5 µM] | outcome [6] | outcome [7] | outcome [8]

Cc1ccc(NC(=O)Nc2cc(C(F)(F)F)ccc2F)cc1Nc1ccc2c(c1)NC(=O)/C2=C\c1ccc[nH]1
inactive: Potency [1] | Potency [2] | Potency [5]
active: Potency [3] 1.34 µM

O=C(O)/C=C/c1ccc(-c2ccc(O)c(C34CC5CC(CC(C5)C3)C4)c2)cc1
inactive: Potency [1] | Potency [2] | Potency [3] | Potency [4] | Potency [5]

COc1ccc(C2=N[C@@H](c3ccc(Cl)cc3)[C@@H](c3ccc(Cl)cc3)N2C(=O)N2CCNC(=O)C2)c(OC(C)C)c1
inactive: Potency [1] | Potency [2] | Potency [3] | Potency [4] | Potency [5]

CC(C)(F)C[C@@H](N[C@@H](c1ccc(-c2ccc(S(C)(=O)=O)cc2)cc1)C(F)(F)F)C(=O)NC1(C#N)CC1
inactive: Potency [1] | Potency [2] | Potency [3] | Potency [4] | Potency [5]

C[C@@H]1O[C@@H](O[C@H]2[C@H](O[C@H]3[C@H](O)[C@@H](C(=O)O)O[C@@H](O[C@H]4CC[C@@]5(C)C(CC[C@]6(C)C5CC[C@]57OC[C@@]8(CCC(C)(C)CC85)[C@H](O)C[C@]76C)C4(C)C)[C@@H]3O[C@@H]3O[C@H](CO)[C@@H](O[C@@H]4OC[C@@H](O)[C@H](O)[C@H]4O)[C@H](O)[C@H]3O)O[C@H](CO)[C@H](O)[C@@H]2O)[C@H](O)[C@H](O)[C@H]1O (some centres undefined)
inactive: outcome [1] inactive [at 9.73 µM] | activity change, negative = inhibition [2] 0.267% [at 11.6 µM] | activity change, negative = thiol reactive [3] 330% [at 11.5 µM] | activity, negative = inhibition [4] 0% [at 11.6 µM] | redox activity (% of DA3003) [5] 15% [at 11.5 µM]

CC(C)Oc1ccc(C(=O)NC(CNC(=O)CN(C)C)Cc2ccc(-c3cn4cccc(C(C)O)c4n3)cc2)cc1Cl (centres undefined)
inactive: Potency [1] | Potency [2] | Potency [3] | Potency [4] | Potency [5]

CC(NC(=O)C(O)C(C)C)C(=O)NC1C(=O)N(C)CCc2ccccc21 (centres undefined)
inactive: Potency [1] | Potency [2] | Potency [3] | Potency [4] | Potency [5]

Cn1nc(C(C)(C)C)cc1C(=O)NC(Cc1cccc(Cl)c1)C(=O)NCC#N (centres undefined)
inactive: Potency [1] | Potency [2] | Potency [3] | Potency [4] | Potency [5]

COc1cc2oc(-c3ccc(O)cc3O)cc2c(OC)c1CC=C(C)C
inactive: Potency [1] | Potency [2] | Potency [4] | Potency [5]
active: Potency [3] 6.56 µM

Cn1nnc(-c2ccc(-c3ccc(N4C[C@H](COP(=O)(O)O)OC4=O)cc3F)cn2)n1
active: Potency [1] 22.7 µM
inactive: Potency [2] | Potency [3] | Potency [5]

CC(C)(C(=O)NCC(F)(F)C(F)(F)F)C(=O)NC1C(=O)Nc2ccccc2-c2ccccc21 (centres undefined)
inactive: Potency [1] | Potency [2] | Potency [3] | Potency [4] | Potency [5]

CC1(c2nc3c(C(N)=O)cccc3[nH]2)CCCN1 (centres undefined)
inactive: Potency [1] | Potency [2] | Potency [3] | Potency [4] | Potency [5]

CC1(C)CC[C@]2(C(=O)O)CC[C@]3(C)C(=CCC4[C@@]5(C)C[C@@H](O)[C@H](O)C(C)(C)C5CC[C@]43C)C2C1 (some centres undefined)
inactive: Potency [1] | Potency [2] | Potency [3] | Potency [4] | Potency [5]

Cc1c(CN2CCN(C(=O)C(C)O)CC2)sc2c(N3CCOCC3)nc(-c3cnc(N)nc3)nc12 (centres undefined)
inactive: Potency [1] | Potency [2] | Potency [3] | Potency [4] | Potency [5]

Cc1cn(C2C=CC(CO)O2)c(=O)[nH]c1=O (centres undefined)
inactive: Potency [1] | Potency [2] | Potency [3] | Potency [5]
